HCV inhibitor – HCV inhibition; Huh7.5.1 HCVcc-Cre infection, luciferase reporter, 44 h; Potency, µM (series often up to 41.8 µM), for inactives: at the top dose activity change, negative = inhibition, actives largely listed as inhibitors; 3.4% of 340,000 active; AID 651820; also: potency is read from the fitted curve at half-maximal effect
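Antiviral activity was scored by luciferase reporter output from cells infected with HCVcc-Cre (~0.5 moi) in presence of compound, 44 h infection period, cells seeded 1,000/well 4 h prior.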
Pf growth 48h – P. falciparum growth inhibition at 48 hours (one generation); P. falciparum luciferase growth in erythrocytes, 48 h; Potency, µM (doses to about 28.7 µM), for inactives: at the top dose activity change, negative = inhibition, most hits filed as inhibitors; 5.9% of 310,000 active; AID 504832; also: potency is read from the fitted curve at half-maximal effect
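Read-out is firefly luciferase luminescence from an integrated reporter in P. falciparum, so falling signal marks reduced parasite growth. Infected erythrocytes were at 2% hematocrit and 0.1% parasitemia (final) in Albumax-supplemented RPMI 1640.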
Pf growth 96h – P. falciparum growth inhibition at 96 hour, primary screen for plastid delayed-death inhibitors. Potency, µM (series often up to 28.7 µM), for the others: at the top dose activity change, negative = inhibition, usual class: inhibitors. AID 504834. P. falciparum luciferase reporter growth, 96 h. 6.9% of 320,000 active; also: potency is read from the fitted curve at half-maximal effect
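Two-generation exposure (96 h) targets delayed-death phenotype. Reporter parasites carrying integrated firefly luciferase, in red cells at 2% hematocrit and 0.05% parasitemia final, kept at 37 C, 5% CO2; luminescence loss indicates inhibition.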
HCMV inh – inhibitors of human cytomegalovirus | activity change, negative = inhibition, % at 57.5 µM | HFF cells, HCMV-luciferase reporter, 72 h; hits give low values | 4.5% of 410,000 active; in the data active = activity change below about -60%; inconclusive = no clear call, values can overlap the other calls; inactive = above about -39%
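Steps: HFFs plated, 16 h 37C; compounds added; HCMV-luciferase added to MOI 1 PFU/cell; 72 h 37C; OneGlo reagent, 5 min room temperature; luminescence read, normalized to controls.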
* = called active by the depositor; ? = inconclusive; · = not tested or not shown. Hits are enriched below; roughly 13% of the tested compounds scored in any of these assays. Unless noted, calls follow the shape of the dose curve; as a rule, active = well fitted inhibition curve with a large enough effect; inconclusive = small, poorly fitted or top-dose-only effect, or another doubt; inactive = no such curve, though single readings can be large or run the other way. % is scaled to controls: 0 for no effect and ±100 for the full control effect.

SMILES	HCV inhibitor	Pf growth 48h	Pf growth 96h	HCMV inh
CC(=O)c1ccc(OCC(O)CNCc2ccc3c(c2)OCO3)cc1 (stereo unspecified)	-1.3%	2.62µM*	-27.2%	18.0
COc1ccc(-c2cc(C(F)(F)F)n3nc(C(=O)Nc4cc(C(F)(F)F)ccc4Cl)cc3n2)cc1OC	·	·	·	28.0
COc1cccc(S(=O)(=O)c2nc(C)c3c(n2)CCC3)c1	4.2%	-16.9%	2.2%	-80.6*
CCN1CCc2c(sc(NC(=O)Nc3ccc(Cl)c(Cl)c3)c2C(N)=O)C1	?	11.7µM*	27.4%	37.9
CCOC(=O)c1c(N)sc(C(=O)Nc2ccccc2)c1C	11.2µM*	78.7%	7.3%	78.6
O=C1NC(=O)/C(=C/c2cccc([N+](=O)[O-])c2)N1	-1.7%	?	?	27.0
CN(C)c1ccc(CNC(=O)CCc2ccc(S(=O)(=O)N3CCCCCC3)cc2)cc1	?	11.7µM*	?	8.7
O=C(NC1CCN(S(=O)(=O)c2ccc(F)cc2)CC1)c1ccc(F)cc1	10.5%	20.3%	11.7µM*	-22.1
COc1ccc2ccccc2c1/C=N/NC(=O)c1nnn(-c2nonc2N)c1C(C)C	-27.8%	?	?	1.2
COc1ccc(N2CC(C)(C)C[C@H]2/C=C/C(=O)OC(C)(C)C)cc1	·	·	·	-7.3
CCN(CC)CCn1c2ccccc2c2cnc(N)c(C#N)c21	10µM*	2.62µM*	2.62µM*	-97.7*
COc1ccc(/C=C2\CCCC3C2=NN(C(=O)CSc2ncn[nH]2)C3c2ccc(OC)cc2)cc1 (stereo unspecified)	12.6µM*	?	?	-22.7
Cc1ccc(-c2ccc(=O)n(CC(=O)Nc3ccc(F)c(Cl)c3)n2)cc1C	·	·	·	13.5
CC(=O)c1ccc(N2CCN(c3ccccc3O)CC2)c([N+](=O)[O-])c1	-23.4%	0.0%	15.9%	-5.7
COc1ccccc1N1CCN(C(=O)c2oc3ccccc3c2N)CC1	·	·	·	-24.0
COc1ccc(N(Cc2ccccc2)C(=O)CSc2nnc(Cn3nnc4ccccc43)o2)cc1	14.1µM*	?	·	-22.7
Nc1ccccc1-c1ccccc1N	22.8%	0.0%	0.0%	?
COc1ccccc1N(C)S(=O)(=O)c1ccc(C(=O)Nc2ccc(N3CCOCC3)cc2)cc1	10µM*	0.0%	0.0%	-61.7*
CCc1ccccc1OCC(=O)Nc1ccc(N2CCCC2)cc1C	?	5.22µM*	2.62µM*	·
COc1ccc(C2=NN(C(=O)CSc3nc(=O)n4cccc(C)c4n3)C(c3ccc(C)cc3)C2)cc1 (stereo unspecified)	?	11.7µM*	?	?
Cc1cc(Cl)ccc1NC(=O)c1cc2ccccn2n1	·	·	·	52.9
Cc1ccc(OCC(=O)Nc2ccc3nc(SCC(=O)N4CCOCC4)sc3c2)cc1C	·	·	·	30.9
CC(C)C(c1nnnn1C(C)(C)C)N1CCOCC1 (stereo unspecified)	5.9%	9.1%	11.4%	9.1
COC(=O)c1c(NC(NC(=O)C(C)C)C(Cl)(Cl)Cl)sc2c1CCC2 (stereo unspecified)	?	?	-12.1%	?
COC1CCN(Cc2cn(Cc3ccccc3)nc2-c2cc3ccccc3o2)CC1	4.1%	10.4µM*	10.4µM*	-25.1
SMILES	HCV inhibitor	Pf growth 48h	Pf growth 96h	HCMV inh
N#CC(c1cccc(Cl)c1)c1ccc2c(C(F)(F)F)cc(C(F)(F)F)nc2n1 (stereo unspecified)	2.82µM*	?	?	-103.7*
O=C(Nc1ccc(Cl)cc1Cl)c1ccc2c(=O)n3c(nc2c1)CCC3	-20.7%	57.2%	84.5%	37.0
CCOC(=O)c1ccc(NC(=O)NCc2ccccc2OC)cc1	11.2µM*	?	13.1µM*	-4.0
O=C(Nc1cccc(C(=O)Nc2ccc(Cl)cn2)c1)c1ccccc1	12.6µM*	20.0%	?	4.7
O=C(Nc1ccc(Cl)cc1)C1CCCN(S(=O)(=O)c2ccc3[nH]c(=O)ccc3c2)C1 (stereo unspecified)	·	·	·	-23.6
O=C1CS/C(=N/N=C2C3CC4CC(C3)CC2C4)N1	32.4%	6.0%	13.1µM*	?
O=C(CCl)NCCCN(C(=O)C(Cl)Cl)c1ccc([N+](=O)[O-])cc1	?	6.57µM*	7.38µM*	-103.2*
CC[N+](C)(C)CCN(Cc1ccc(Cl)cc1)c1ccccn1	-2.0%	·	2.62µM*	?
O=C(NCCc1ccccc1)c1ccc(Cl)c(S(=O)(=O)N2CCOCC2)c1	?	?	10.4µM*	-5.4

Screening results from PubChem BioAssay.
